Rows were chosen to be rich in hits. Some 12% of all compounds tested hit in one or more screens of this group.
G9a inh – blocks human histone lysine methyltransferase G9a; Q96KQ7; G9a H3K9 monomethylation, AlphaScreen, 2 h; Potency, µM (titrated, usually from 102 µM), hits mostly inhibitors; 350,000 tested, 8.8% active; AID 504332; further: nearly all actives have a fitted effect of over 75% in size
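G9a (20 nM) preincubated 15 min RT with compounds, then 500 nM biotinylated H3K9 peptide and 20 uM SAM added; 2 h RT reaction. Monomethyl-H3K9 product detected by AlphaScreen with anti-H3K9me1 antibody, streptavidin donor and anti-rabbit IgG acceptor beads.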
Sfp inh – inhibitors of Bacillus subtilis Sfp phosphopantetheinyl transferase | AID 1490 | Q9F4F7 | Biochemical Sfp PPTase activity, qHTS | 310,000 tested, 3.5% active | Potency, µM, hits mostly inhibitors;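 further: the enzyme is Sfp with the accession as filed and its product quenches rhodamine fluorescence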
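Step 1, compound plus 15 nM Sfp-PPTase, 15 min, room temperature. Step 2, add rhodamine-CoA (5 uM) and BHQ-2-YbbR (12.5 uM). Step 3, read 525/598 nm fluorescence at 0 and 30 min.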
HP1b binding inh – inhibitors of HP1-beta chromodomain binding to methylated histone tails; 390,000 tested, 0.56% active; AID 540317; Potency, µM (titrated, usually from 114 µM), actives largely listed as inhibitors; AlphaScreen HP1-beta / biotin-H3K9me3 peptide binding; further: nearly all actives have a fitted effect of over 70% in size
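HP1-beta protein (50 nM final) preincubated 30 min at room temperature with biotinylated H3(1-18)K9me3 peptide (50 nM) in PBS pH 7.4, 0.01% Tween-20, then compound added for 30 min. AlphaScreen streptavidin donor/nickel chelate acceptor beads (10 ug/mL final), 30 min dark, luminescence read.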
BAZ2B block – inhibitors of human BAZ2B bromodomain; Q9UIF8; AlphaScreen BAZ2B-H3K14Ac peptide displacement; Potency, µM (titrated, usually from 114 µM), most hits filed as inhibitors; 360,000 tested, 4.4% active; AID 504333; further: nearly all actives have a fitted effect of over 60% in size
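AlphaScreen luminescence quantifies BAZ2B engagement of H3K14Ac peptide; the protein and biotinylated peptide are both at 50 nM final, buffer PBS pH 7.4 with 0.01% Tween-20, all steps at room temperature.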
L3MBTL1 inh – inhibitors of human L3MBTL1; Q9Y468; AlphaScreen L3MBTL1–H3K9me1 peptide binding; Potency, µM (doses to about 57.1 µM), hits mostly inhibitors; 230,000 tested, 0.66% active; AID 485360; further: nearly all actives have a fitted effect of over 60% in size
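Displacement of a biotinylated histone H3(1-15) peptide monomethylated at Lys9 (75 nM) from L3MBTL1 (50 nM) was measured by AlphaScreen after a 30 min room-temperature compound incubation; cefsulodin titration served as intraplate control.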
JMJD2A Tudor – JMJD2A Tudor domain (human) inhibition; O75164; AlphaScreen JMJD2A-Tudor / H3K4me3 peptide binding; Potency, µM (doses to about 114 µM), usual class: inhibitors; 390,000 tested, 4.4% active; AID 504339; further: nearly all actives have a fitted effect of over 50% in size
Target sequence (O75164 whole entry, looked up, the tested form may be a part): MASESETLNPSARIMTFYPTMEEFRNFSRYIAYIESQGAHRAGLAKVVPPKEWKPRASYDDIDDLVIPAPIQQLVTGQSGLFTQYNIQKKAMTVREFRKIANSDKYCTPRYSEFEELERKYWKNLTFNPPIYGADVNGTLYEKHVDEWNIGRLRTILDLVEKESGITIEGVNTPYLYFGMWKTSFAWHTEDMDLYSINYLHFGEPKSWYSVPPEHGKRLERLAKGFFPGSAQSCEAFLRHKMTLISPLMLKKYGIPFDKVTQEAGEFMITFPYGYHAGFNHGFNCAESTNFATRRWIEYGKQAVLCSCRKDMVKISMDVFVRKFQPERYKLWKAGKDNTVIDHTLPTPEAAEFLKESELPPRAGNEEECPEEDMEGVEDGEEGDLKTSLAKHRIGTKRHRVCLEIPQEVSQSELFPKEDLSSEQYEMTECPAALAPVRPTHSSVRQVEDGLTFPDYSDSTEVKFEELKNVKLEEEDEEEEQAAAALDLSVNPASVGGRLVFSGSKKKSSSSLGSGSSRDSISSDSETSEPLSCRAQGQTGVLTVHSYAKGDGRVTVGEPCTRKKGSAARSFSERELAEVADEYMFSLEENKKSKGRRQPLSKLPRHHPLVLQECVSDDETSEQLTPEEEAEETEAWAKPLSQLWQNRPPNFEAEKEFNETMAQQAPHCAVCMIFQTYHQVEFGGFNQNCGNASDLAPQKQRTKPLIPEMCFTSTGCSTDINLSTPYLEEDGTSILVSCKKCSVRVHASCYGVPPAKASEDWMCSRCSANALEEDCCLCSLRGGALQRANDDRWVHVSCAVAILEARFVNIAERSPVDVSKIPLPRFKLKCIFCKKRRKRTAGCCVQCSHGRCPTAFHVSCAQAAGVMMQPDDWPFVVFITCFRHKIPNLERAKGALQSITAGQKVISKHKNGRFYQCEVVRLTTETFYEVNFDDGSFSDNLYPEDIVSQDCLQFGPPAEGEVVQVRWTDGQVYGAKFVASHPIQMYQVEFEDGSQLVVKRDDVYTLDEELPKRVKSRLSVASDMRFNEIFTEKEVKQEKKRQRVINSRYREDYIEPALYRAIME
Of the large screens only hits and unclear results are named; the others gave an inactive call. The call rests on the fitted dose curve; in most records, active means well fitted curve in the direction sought with a large enough effect; inconclusive means small, poorly fitted or top-dose-only effect, or another doubt; inactive means no such curve, though single readings can be large; an effect the other way counts as inactive or inconclusive.

CCN(CC)CCC(=O)N1c2ccccc2Sc2ccc(Cl)cc21	none
CCOC(=O)c1c(C)oc2ncnc(N3CCN(c4ccccc4)CC3)c12	none (no result: Sfp inh, L3MBTL1 inh)
O=C(Nc1ccc2nc(-c3cccs3)c(-c3cccs3)nc2c1)N1CCOCC1	none
O=C(N/N=C/c1ccccc1O)C1SCCCS1	BAZ2B block 79µM, JMJD2A Tudor inconclusive
CCCN1C(=O)S/C(=C\c2ccc(N3CCOCC3)o2)C1=O	G9a inh 4µM, Sfp inh 3.2µM, HP1b binding inh inconclusive, JMJD2A Tudor inconclusive (no result: L3MBTL1 inh)
O=C(/C=C/c1ccc(Br)cc1)Nc1ccc(S(=O)(=O)Nc2ncccn2)cc1	BAZ2B block 89µM (no result: G9a inh)
CCCc1[nH]nc2c1C(c1ccc(O)cc1OCC)C(C#N)=C(N)O2 (stereo not drawn)	G9a inh inconclusive, BAZ2B block 79.4µM
CCOc1ccc2noc3c2c1C(=O)c1ccccc1-3	G9a inh inconclusive, Sfp inh inconclusive
COc1ccc(NC(=O)CSCc2cnn(-c3ccccc3)c2-n2cccc2)cc1	none (no result: Sfp inh, L3MBTL1 inh)
c1coc(CNC2CCCCC2)c1	G9a inh inconclusive, Sfp inh inconclusive, BAZ2B block inconclusive, JMJD2A Tudor 7.08µM
CCOc1cc(N2CCOCC2)c(OCC)cc1NC(=O)[C@H](C)N1C(=O)C2CC=CCC2C1=O (stereo partly drawn)	none
Cc1ccc(-c2cc3c(n2-c2ccc(C)cc2)CC(C)(C)CC3=O)cc1	JMJD2A Tudor inconclusive (no result: Sfp inh, L3MBTL1 inh)
COc1ccc(-c2nc3cc(C(C)C)ccc3o2)cc1NC(=O)c1ccccc1[N+](=O)[O-]	none (no result: Sfp inh, L3MBTL1 inh)
CC1CCCCC12NC(=O)N(CC(=O)Nc1ccc(N3CCCCC3)cc1)C2=O (stereo not drawn)	G9a inh 15.8µM (no result: Sfp inh)
CCn1c(C)nc2cc(C(=O)NNC(=S)Nc3ccc(F)cc3)ccc21	G9a inh 44.7µM
COc1ccc(NC(=O)c2ccc(CN3CCc4ccccc4C3)cc2)cc1OC	G9a inh 71µM
S=c1[nH]nc(C2CCCCC2)n1/N=C/c1cccc(Br)c1	G9a inh 79µM (no result: L3MBTL1 inh)
CCOC(=O)c1[nH]c2ccc(C)cc2c1N=CN(CC)CC	none
O=S1(=O)C=C(Sc2nc3cc(Cl)ccc3o2)c2ccccc21	G9a inh 45µM, Sfp inh inconclusive, JMJD2A Tudor inconclusive
COc1cc(-c2noc(CCC(=O)Nc3cc(C)ccc3C)n2)cc(OC)c1OC	none (no result: Sfp inh, L3MBTL1 inh)
COc1cc(OC)c(OC)cc1CNCCCSc1nnnn1C	none (no result: Sfp inh, L3MBTL1 inh)
COc1cccc(CNC(=O)c2ccc(CN3CC(=O)N4CCCCC4C3=O)cc2)c1 (stereo not drawn)	none (no result: Sfp inh, L3MBTL1 inh)
O=C(c1cc[n+]([O-])cc1)N1CCc2c([nH]c3ccccc23)C1c1ccccc1Cl (stereo not drawn)	BAZ2B block inconclusive (no result: G9a inh)
CCN(CC)S(=O)(=O)c1ccc(Cl)nc1	none (no result: BAZ2B block, L3MBTL1 inh)
COc1ccc(-c2cc(C)no2)cc1S(=O)(=O)N1CC(C)Oc2ccccc21 (stereo not drawn)	BAZ2B block inconclusive (no result: Sfp inh, L3MBTL1 inh)
S=c1[nH]nc2sc3ccccc3n12	JMJD2A Tudor 1.12µM (no result: G9a inh, Sfp inh, BAZ2B block, L3MBTL1 inh)
COC(=O)c1ccccc1C(=O)c1ccc(OCCN2CCCCC2)cc1	none (no result: HP1b binding inh, BAZ2B block, L3MBTL1 inh, JMJD2A Tudor)
Cc1ccc(CN2CCSc3ccc(C(=O)NCc4ccccn4)cc32)cc1	G9a inh 39.8µM, Sfp inh 50.1µM, BAZ2B block inconclusive, JMJD2A Tudor inconclusive (no result: L3MBTL1 inh)
COc1ccc(OC)c2c(=S)c3ccccc3[nH]c12	Sfp inh 56µM (no result: G9a inh, HP1b binding inh, BAZ2B block, L3MBTL1 inh, JMJD2A Tudor)
CC(=O)c1c(C)[nH]c(C(=O)NC2=NCCS2)c1C	BAZ2B block 50µM
Cc1ccc2c(c1)c1c3n2CCN(C(=O)c2ccc(C(F)(F)F)cc2)C3CCC1 (stereo not drawn)	G9a inh inconclusive, BAZ2B block 28.2µM, JMJD2A Tudor inconclusive (no result: Sfp inh, L3MBTL1 inh)
O=C(N/N=C/c1ccc(O)c(O)c1)c1ccc(-n2cnnn2)cc1	G9a inh inconclusive, BAZ2B block 50µM, L3MBTL1 inh inconclusive, JMJD2A Tudor inconclusive (no result: Sfp inh)
COc1cc(F)c(S(=O)(=O)N2CCN(S(=O)(=O)c3cccs3)CC2)c(F)c1	none (no result: G9a inh, Sfp inh, HP1b binding inh, BAZ2B block, L3MBTL1 inh)
Cc1ccc(-c2nc(N)sc2-c2ccc(C)cc2)cc1	G9a inh 50µM, BAZ2B block inconclusive, JMJD2A Tudor inconclusive
Cc1ccc(C(=O)N/C(=C\c2cccs2)C(=O)NCCCn2ccnc2)cc1C	BAZ2B block 50.1µM, JMJD2A Tudor inconclusive
